# Source: PubChem BioAssay AID651640 (Broad Institute, 2012)
# The whole screen tested about 350,000 compounds, of which about 6,000 (1.7%) were called active. About 5% were inconclusive and are not listed. Cut-off read from the data, not from the text of the source: active = CPE inhibition above about 20% (passing the limit was not always enough); inconclusive = no clear call, values can overlap the other calls; tested in BHK-21 cells. This excerpt belongs to a sample that is enriched for actives.
# Assay: inhibitors of DENV2 cytopathic effect, primary screen, cell-based, plate reader, single concentration (AID 651640);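 note: 0% = median of neutral control wells and 100% = median of positive control wells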
# Conditions: DENV2-infected cells, cytopathic effect rescue, at 9.99 µM, hits give high values
row,SMILES,CPE inhibition
1,COc1ccc(NC(=O)N(C)C[C@H]2OCCCC[C@H](C)Oc3ccc(NC(=O)NC4CCCCC4)cc3C(=O)N([C@@H](C)CO)C[C@@H]2C)cc1,76.4% (active)
2,CC1(c2ccc(Cl)cc2)NC(=O)N(CC(=O)c2ccc3c(c2)OCO3)C1=O (stereo unspecified),14.3% (inactive)
3,CCC(=O)N1CC2(C1)CN(Cc1cc(F)ccc1F)[C@@H](CO)c1[nH]c3cc(OC)ccc3c12,47.6% (active)
4,CCCC(=O)Nc1ccc2c(c1)C(=O)N(C)[C@H]1CC[C@@H](CC(=O)NCc3ccccc3)O[C@@H]1CO2,-7.15% (inactive)
5,CO[C@H]1CN(C)C(=O)c2ccc(NS(C)(=O)=O)cc2OC[C@H](C)N(C(=O)C2CCC2)C[C@H]1C,-2.45% (inactive)
6,CC(C)NC(=O)N(C)C[C@H]1Oc2ccc(NS(C)(=O)=O)cc2CC(=O)N([C@@H](C)CO)C[C@H]1C,-8.84% (inactive)
7,COc1ccccc1-c1ccc2n(c1=O)C[C@H]1[C@H](CO)[C@@H](C(=O)N[C@@H](C)c3ccccc3)[C@@H]2N1C,-8.56% (inactive)
8,C/C=C/c1ccc2c(c1)O[C@H](CN(C)C(C)=O)[C@H](C)CN([C@H](C)CO)S2(=O)=O,-7.9% (inactive)
9,C[C@H](CO)N1C[C@H](C)[C@H](CN(C)S(=O)(=O)c2cn(C)cn2)Oc2ccc(N(C)C)cc2C1=O,6.45% (inactive)
10,C[C@@H]1CCCCO[C@@H](CN(C)S(=O)(=O)c2cccs2)[C@@H](C)CN([C@H](C)CO)C(=O)c2cc(NC(=O)Nc3ccc4c(c3)OCO4)ccc2O1,-1.49% (inactive)
11,O=C(C[C@@H]1C[C@@H]2c3cc(NS(=O)(=O)c4ccccc4)ccc3O[C@@H]2[C@@H](CO)O1)NC1CCCCC1,9.22% (inactive)
12,CC(C)NC(=O)N1C[C@@H]2[C@H](c3ccccc31)[C@@H](CO)N2Cc1ccc(Cl)cc1,47.3% (active)
13,CCCCN1C(=O)C(=O)N(CC(=O)Nc2cccc(C(C)=O)c2)C1=O,-4.58% (inactive)
14,CC1CC(C)(C)NC(=S)N1CCC(=O)N1CCN(Cc2ccccc2)CC1 (stereo unspecified),16.6% (inactive)
15,Cc1cc(F)ccc1S(=O)(=O)Nc1ncnc2scc(-c3ccc(F)cc3)c12,46.8% (active)
16,CN1c2ccc(Br)cc2[C@H]2[C@H](CCN2S(=O)(=O)c2ccc(F)cc2)[C@@H]1CO,0.0605% (inactive)
17,Cc1ccc(S(=O)(=O)Nc2ccc3c(c2)C(=O)N(C)[C@H]2CC[C@H](CC(=O)O)O[C@H]2CO3)cc1,4.91% (inactive)
18,O=C(Cc1ccccc1)N1C[C@@H]2[C@H](c3ccccc31)[C@@H](CO)N2C(=O)C1CC1,-0.201% (inactive)
19,O=S(=O)(c1ccc(F)cc1)N1CCCCN2[C@H](CO)[C@@H](c3ccc(C#CC4CCCC4)cc3)[C@H]2C1,-3.13% (inactive)
20,CCCC#Cc1cnc2c(c1)C(=O)N([C@H](C)CO)C[C@@H](C)[C@@H](CN(C)C(=O)C1CCOCC1)O2,-8.59% (inactive)
21,CCN1C(=S)N[C@@H](CCc2ccccc2)[C@H](C(=O)OC)[C@H]1C,65.7% (active)
22,CN(C)CC(=O)N1CCCCN2[C@@H](CO)[C@H](c3ccc(-c4cccnc4)cc3)[C@@H]2C1,33.3% (active)

row,SMILES,CPE inhibition
1,O=C(C[C@H]1CC[C@@H]2[C@H](COC[C@H](O)CN2Cc2ccccc2F)O1)NC1CCC1,-4.44% (inactive)
2,COc1ccc(C#Cc2ccc3c(c2)[C@H]2[C@H](CCN2Cc2nccs2)[C@@H](CO)N3)cc1,27.7% (active)
3,CO[C@H]1CN(C)C(=O)c2ccc(NC(=O)C3CCOCC3)cc2OC[C@H](C)NC[C@H]1C,-0.477% (inactive)
4,CCC(=O)N(C)C[C@@H]1Oc2ncc(C3=CCCC3)cc2C(=O)N([C@H](C)CO)C[C@@H]1C,-6.55% (inactive)
5,COc1ccc2c3c([nH]c2c1)[C@H](CO)N(Cc1cccc(F)c1)CC31CCN(CC2CC2)CC1,-32.6% (inactive)
6,Cc1noc(C)c1NC(=O)Nc1ccc2c(c1)C(=O)N([C@H](C)CO)C[C@H](C)[C@H](CN(C)Cc1ccc(C(=O)O)cc1)OCCCC[C@H](C)O2,3.28% (inactive)
7,COCC#Cc1cnc2c(c1)C(=O)N([C@H](C)CO)C[C@H](C)[C@H](CN(C)C(=O)C1CCOCC1)O2,8% (inactive)
8,COc1ccc(S(=O)(=O)N[C@@H]2CC[C@H](CC(=O)N3CCc4ccccc4C3)O[C@H]2CO)cc1,2.67% (inactive)
9,CCN(CC)S(=O)(=O)c1ccc(C)c(NC(=O)COc2ccc(Br)cc2Cl)c1,52.1% (active)
10,CO[C@H]1CN(C)C(=O)c2ccc(NS(=O)(=O)c3ccccc3)cc2OC[C@@H](C)N(Cc2nccs2)C[C@@H]1C,-6.98% (inactive)
11,COc1cccc(S(=O)(=O)N2CC3(CCN(C)CC3)c3c(n(C)c4cc(OC)ccc34)[C@H]2CO)c1,3.74% (inactive)
12,CCC(=O)N1[C@@H](CO)[C@@H](c2ccccc2)C12CN(C(=O)c1cnccn1)C2,21.9% (active)
13,COc1ccccc1S(=O)(=O)N[C@@H]1C=C[C@H](CC(=O)NCc2cccc(F)c2)O[C@H]1CO,41.8% (active)
14,C[C@H](CO)N1C[C@H](C)[C@@H](CN(C)Cc2ccc(C(F)(F)F)cc2)OCCCC[C@H](C)Oc2ccc(NC(=O)C3CCCCC3)cc2C1=O,-1.83% (inactive)
15,CN(C)CC(=O)N1[C@H](C(=O)NC2CCC2)[C@@H](CO)[C@@H]2Cn3c(ccc(-c4ccc(F)cc4)c3=O)[C@@H]21,2.93% (inactive)
16,C[C@@H]1CCCCO[C@@H](CN(C)Cc2ccc(C(=O)O)cc2)[C@@H](C)CN([C@@H](C)CO)C(=O)c2cc(NC(=O)Nc3ccc(C(F)(F)F)cc3)ccc2O1,21.1% (active)
17,COc1ccc(NC(=O)Nc2ccc3c(c2)C(=O)N([C@@H](C)CO)C[C@H](C)[C@@H](CN(C)C(=O)Nc2cccc4ccccc24)OCCCC[C@@H](C)O3)cc1,-3.89% (inactive)
18,C[C@@H]1CN([C@@H](C)CO)C(=O)Cc2cc(NC(=O)CCCCCC(=O)Nc3ccccc3N)ccc2O[C@H]1CN(C)C(=O)Nc1ccc(C(F)(F)F)cc1,0.365% (inactive)
19,CCC(=O)Nc1ccc2c(c1)C(=O)N(C)[C@@H]1CC[C@H](CC(=O)NCc3ccccc3)O[C@H]1CO2,-3.19% (inactive)
20,CNC[C@@H]1Oc2cc(C#Cc3ccc(F)cc3)ccc2S(=O)(=O)N([C@@H](C)CO)C[C@H]1C,7.09% (inactive)
21,C[C@@H]1CN([C@H](C)CO)C(=O)c2cccc(NC(=O)c3ccncc3)c2O[C@@H]1CN(C)S(=O)(=O)c1cn(C)cn1,15% (inactive)
22,C[C@H](CO)N1C[C@H](C)[C@@H](CN(C)S(=O)(=O)c2cccs2)OCc2ccccc2-c2ccccc2C1=O,0.48% (inactive)

row,SMILES,CPE inhibition
1,C[C@H](CO)N1C[C@H](C)[C@@H](CN(C)C(=O)Nc2cccc3ccccc23)Oc2c(NS(=O)(=O)c3ccccc3)cccc2C1=O,74.2% (active)
2,CO[C@@H]1CN(C)C(=O)c2ccc(NC(=O)c3ccc(F)cc3)cc2OC[C@H](C)N(C(=O)c2ccc(F)cc2)C[C@@H]1C,-1.44% (inactive)
3,COc1ccc(CN(C)C[C@H]2OCCCC[C@H](C)Oc3ccc(NC(=O)c4ccccc4)cc3C(=O)N([C@@H](C)CO)C[C@@H]2C)cc1,10.3% (inactive)
4,CCNC(=O)C[C@@H]1CC[C@@H]2[C@H](COc3ccc(NC(=O)Nc4cccc(C)c4)cc3C(=O)N2C)O1,-13.2% (inactive)
5,C[C@H]1CCCCO[C@@H](CN(C)S(=O)(=O)c2cccs2)[C@@H](C)CN([C@@H](C)CO)C(=O)c2cc(NS(=O)(=O)c3ccc(Cl)cc3)ccc2O1,-0.143% (inactive)
6,C/C=C/c1ccc([C@@H]2[C@H](CO)N(CC3CCOCC3)C23CN(S(=O)(=O)CC)C3)cc1,73.3% (active)
7,Cc1noc(C)c1S(=O)(=O)Nc1ccc2c(c1)C(=O)N([C@@H](C)CO)C[C@@H](C)[C@@H](CN(C)C)O2,1.2% (inactive)
8,COCC#Cc1cnc2c(c1)C(=O)N([C@@H](C)CO)C[C@H](C)[C@@H](CN(C)Cc1ccccc1)O2,7.93% (inactive)
9,CNC(=O)C[C@@H]1CC[C@H]2[C@H](COc3ccc(NC(=O)C4CC4)cc3C(=O)N2C)O1,-4.01% (inactive)
10,Nc1[nH]c(C(=O)c2ccc(Br)cc2)c(-c2ccc3c(c2)OCO3)c1C(=O)NCCc1c[nH]c2ccccc12,9.1% (inactive)
11,COc1ccc2c3c(n(C)c2c1)[C@@H](CO)N(CC1CC1)CC31CCN(C(=O)c2cccc(F)c2)CC1,-5.77% (inactive)
12,C[C@@H]1CCCCO[C@@H](CN(C)C(=O)Cc2ccccc2)[C@@H](C)CN([C@@H](C)CO)C(=O)c2cc(NC(=O)c3ccccc3)ccc2O1,-1.37% (inactive)
13,C[C@H]1CN([C@@H](C)CO)C(=O)c2cc(C3=CCCC3)cnc2O[C@@H]1CN(C)C(=O)c1ccccc1,-6.29% (inactive)
14,COCc1cn(CC[C@@H]2CC[C@@H](NC(=O)Nc3ccc(C(F)(F)F)cc3)[C@H](CO)O2)nn1,2.57% (inactive)
15,CO[C@@H]1CN(C)C(=O)c2ccc(NS(=O)(=O)c3c(C)noc3C)cc2OC[C@H](C)NC[C@@H]1C,-11.3% (inactive)
16,C[C@@H]1CN([C@@H](C)CO)C(=O)c2cc(-c3ccccc3F)cnc2O[C@H]1CN(C)C(=O)C1CC1,-2.29% (inactive)
17,O=C(C[C@@H]1CC[C@H](NS(=O)(=O)c2ccc(F)cc2)[C@@H](CO)O1)NCc1ccccc1F,1.66% (inactive)
18,CNC[C@H]1Oc2cc(C#Cc3ccccc3)ccc2S(=O)(=O)N([C@@H](C)CO)C[C@@H]1C,10.6% (inactive)
19,CO[C@@H]1CN(C)C(=O)c2cc(NC(=O)c3ccccc3)ccc2OC[C@H](C)N(C(=O)CN(C)C)C[C@H]1C,-4.5% (inactive)
20,O=C(Cc1cccnc1)N1CC(=O)N2[C@@H](CO)[C@@H](c3ccc(C#CC4CCCCC4)cc3)[C@@H]2C1,6.08% (inactive)
21,CCCC#Cc1ccc([C@@H]2[C@@H](C#N)N(C(=O)C3CCCC3)[C@@H]2CO)cc1,-5.75% (inactive)
22,O=C(NC[C@@H]1[C@@H](c2ccccc2)[C@H](CO)N1C(=O)Cc1cccnc1)C1CC1,-4.58% (inactive)
